# About 83,000 compounds went through this panel and 20% of them were active in at least one assay; those are over-represented in the sample as a whole.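 Treatment: one concentration, 48 hours, 96-well format. Scoring: percent growth, with anything below 10 considered active.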 A number with no mark means an inactive call. Activity calls are given as the source filed them.
# What was measured:
# Experiment in all cases: NCI-60 one-dose screen, 48 h (100 = growth as untreated, 0 = no growth, -100 = all killed)
# Details in all cases: 10 µM unless noted
# DU-145 prostate = tested on: DU-145 prostate
# K-562 leukemia = tested on: K-562 leukemia
# MALME-3M melanoma = tested on: MALME-3M melanoma
# MDA-MB-231 breast = tested on: MDA-MB-231 breast
# RXF 393 renal = tested on: RXF 393 renal
# SF-268 CNS = tested on: SF-268 CNS
# SF-295 CNS = tested on: SF-295 CNS
# SF-539 CNS = tested on: SF-539 CNS
# UACC-257 melanoma = tested on: UACC-257 melanoma
# M14 melanoma = tested on: M14 melanoma
# HCT-15 colon = tested on: HCT-15 colon
# HT29 colon = tested on: HT29 colon
# SNB-75 CNS = tested on: SNB-75 CNS
# SNB-19 CNS = tested on: SNB-19 CNS
# U251 CNS = tested on: U251 CNS
# PC-3 prostate = tested on: PC-3 prostate
# SK-MEL-5 melanoma = tested on: SK-MEL-5 melanoma
# UACC-62 melanoma = tested on: UACC-62 melanoma
# LOX IMVI melanoma = tested on: LOX IMVI melanoma
# SK-MEL-28 melanoma = tested on: SK-MEL-28 melanoma
Structure (SMILES),growth (DU-145 prostate),growth (K-562 leukemia),growth (MALME-3M melanoma),growth (MDA-MB-231 breast),growth (RXF 393 renal),growth (SF-268 CNS),growth (SF-295 CNS),growth (SF-539 CNS),growth (UACC-257 melanoma),growth (M14 melanoma),growth (HCT-15 colon),growth (HT29 colon),growth (SNB-75 CNS),growth (SNB-19 CNS),growth (U251 CNS),growth (PC-3 prostate),growth (SK-MEL-5 melanoma),growth (UACC-62 melanoma),growth (LOX IMVI melanoma),growth (SK-MEL-28 melanoma)
O=C(/C=C/c1cccc(Cl)c1)c1cccc(OCCCCOc2cccc(C(=O)/C=C/c3cccc(Cl)c3)c2)c1,97.4%,91.4%,96.8%,97.1%,89.9%,96.6%,103%,96.6%,89.7%,85.5%,83.6%,76.1%,77.8%,91%,68.7%,92.2%,98.6%,72.8%,30.5%,99.2%
CCN1C(=O)N(CC)C2C1NN=c1s/c(=C3\C(=O)N(CCc4ccccc4)c4ccccc43)c(=O)n12 (stereo not given),5.49% (active),7.99% (active),33.3%,2.5% (active),-5.91% (active),47%,9.5% (active),-37.4% (active),53.2%,13.6%,10.7%,0.473% (active),-4.86% (active),23.3%,14.5%,20.5%,7.69% (active),28.1%,10.9%,43.6%
O=C1Nc2ccccc2/C1=C/c1cn(C[C@@H](O)Cn2c3ccccc3c(=O)c3ccccc32)c2ccccc12,105%,68.4%,81.3%,50.2%,76.8%,72.8%,81.6%,84.7%,100%,69.7%,73.9%,77.8%,63.6%,73.1%,75.2%,51.1%,67.1%,69.2%,69.1%,95.4%
O=C(N/N=C/c1ccc([N+](=O)[O-])cc1)c1ccc2nc(-c3ccc(Cl)cc3)[nH]c2c1,42%,9.68% (active),7.79% (active),76.9%,31.6%,48.5%,21.7%,41.7%,25.1%,25.9%,29.9%,8.25% (active),69.3%,52%,22.3%,21.4%,2.58% (active),43.7%,-0.908% (active),45.3%
CCN=C1C=CC(=C(c2ccc(N(C)C)cc2)c2ccc(N(C)C)cc2)c2ccccc21,1.96% (active),10.9%,-48.4% (active),-12% (active),-29.2% (active),-8.78% (active),-37.5% (active),-57.4% (active),-10.1% (active),-42.2% (active),-7.99% (active),-18.7% (active),-17.3% (active),14.8%,-3.23% (active),-4.82% (active),-95.5% (active),-38% (active),-10.8% (active),-18.5% (active)
CCCCc1oc2ccccc2c1C(=O)c1ccc(O)cc1,101%,37.8%,85.4%,79.1%,72.7%,94.2%,175%,82.5%,76.8%,92.2%,81.6%,103%,62.4%,91.1%,85.8%,73%,82.6%,69.1%,82.7%,116%
CC(C)(C)C(=O)/C=C/c1ccc([N+](=O)[O-])cc1,80.2%,13.3%,103%,81.2%,93.7%,90.1%,93.3%,86.9%,50%,70.9%,42.1%,50.2%,81.1%,66.9%,58%,55.3%,81.7%,74.4%,36.9%,92.1%
O=S(=O)(c1ccccc1)N1CCCN(c2nc(-c3ccccc3)nc3nc(-c4ccccc4)oc23)CC1,119%,110%,105%,108%,115%,111%,105%,104%,109%,109%,109%,109%,88.5%,101%,107%,105%,103%,102%,99.9%,110%
COc1cc(/C=C\c2cc(/C=C\c3ccc(O)c(OC)c3)n(C(=O)CNc3ccc(Cl)cc3)n2)ccc1O,27.7%,6.99% (active),34.2%,43%,3.29% (active),25.5%,72.8%,8.34% (active),70.2%,4.29% (active),11.3%,15.8%,25.5%,45.6%,16.1%,33.9%,15.9%,10.9%,11.2%,49.5%
O=C(Cn1nnc2ccccc21)Nc1ccc(-c2nc3ccccc3s2)cc1,74%,55.2%,96.9%,94.7%,99.9%,92.4%,84.7%,71.2%,94.5%,90.6%,91.5%,101%,106%,103%,89.6%,83.3%,74.3%,97.1%,84.2%,102%
Cc1[nH]c(C(=O)Nc2ccc(C(N)=O)cc2NC(C)C)c(Cl)c1Cl,100%,85.8%,94.4%,90.1%,94.7%,86.5%,100%,92.8%,96.2%,87.6%,92.9%,106%,69%,103%,91.4%,77.4%,88.1%,91.4%,96.2%,105%
CCOC(=O)c1c2c(n3ccccc13)C(=O)c1ncccc1C2=O,8.05% (active),11.2%,18.1%,13.4%,25%,20%,22.3%,-2.14% (active),-3.95% (active),-37.6% (active),22.4%,47.6%,34.3%,16.5%,0.0106% (active),19.9%,-17.8% (active),-25.8% (active),0.56% (active),28.9%
COc1cccc(/C=C/C(=O)c2cc3c(N)c(C(=O)Nc4cccc(Cl)c4C)sc3nc2C)c1,4.37% (active),11%,14.7%,-26.5% (active),-71% (active),10.1%,5.12% (active),-36% (active),57.4%,-28.4% (active),-57.4% (active),-80.7% (active),-1.75% (active),-35.7% (active),-78.4% (active),13.9%,-31.3% (active),1.73% (active),-64.2% (active),16.3%
Cn1cc(-c2ccc3cc(-c4ccc(CC(=O)Nc5cc(C(C)(C)C)on5)cc4)cnc3c2)cn1,22.1%,5.03% (active),-15.8% (active),11.4%,-0.246% (active),15.7%,29.7%,20.4%,5.83% (active),0.0609% (active),10.9%,38.8%,28.4%,34.7%,2.41% (active),21.1%,26.7%,10.8%,30.4%,29.1%

# Reference: PubChem BioAssay (NCI)
